Experimental data reported in PubChem BioAssay (NCATS).
Records with an inconclusive call do not appear. Calls of active or inactive are those of the source. Unless noted, the call rests on the fitted dose curve; in most records, active means well fitted curve in the direction sought with a large enough effect; inconclusive means small, poorly fitted or top-dose-only effect, or another doubt; inactive means no such curve, though single readings can be large; an effect the other way counts as inactive or inconclusive.

Legend:
[1] = NFAT Signaling Pathway (AID 444; active means well fitted curve in either direction with a large enough effect, not every such curve was filed as active;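 further: carbachol stimulus at about its EC50 of 1 µM final; on the % scale 0 is the no-effect control and ±100 the full control effect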); details: Jurkat NFAT-bla M1, carbachol, beta-lactamase ratio, 5 h; at 17.2 µM (top of the series) unless noted
Outline: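 Jurkat cells carrying an NFAT-driven β-lactamase reporter and co-transfected muscarinic M1 receptor were treated with compound plus carbachol (1 uM final, an EC50 level) for 5 h at 37 °C. CCF4 loading followed for 1 h at RT; 460/530 nm ratio gave %activity.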

[2] = Stat Signaling Pathway (AID 446; active means well fitted curve in either direction with a large enough effect, not every such curve was filed as active;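 further: ME-180 cervical cancer cells given 40 pM IL-6 alongside compound; SIE-controlled beta-lactamase reporter measured as 460/530 nm FRET emission ratio; on the % scale 0 is the no-effect control and ±100 the full control effect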); details: ME-180 SIE beta-lactamase reporter, IL-6 stimulated, 5 h; at 17.2 µM (top of the series) unless noted
Outline: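 Reporter line: ME-180 cervical carcinoma, SIE-beta-lactamase. Treatment: compound with 40 pM IL-6, 5 hrs, 37 C, in low-serum OPTI-MEM with 10 mM HEPES pH 7.3. Detection: 460/530 nm fluorescence.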

[3] = target: Glucocorticoid receptor (Homo sapiens) (UniProt P04150); experiment: GR-GFP Redistribution (AID 450;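 active means compounds whose dose series gives a full or clear partial fitted curve of increased nuclear translocation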; further: potency means the concentration at half of the fitted maximal effect)
Glucocorticoid receptor (Homo sapiens), sequence (P04150 whole entry, looked up, the tested form may be a part): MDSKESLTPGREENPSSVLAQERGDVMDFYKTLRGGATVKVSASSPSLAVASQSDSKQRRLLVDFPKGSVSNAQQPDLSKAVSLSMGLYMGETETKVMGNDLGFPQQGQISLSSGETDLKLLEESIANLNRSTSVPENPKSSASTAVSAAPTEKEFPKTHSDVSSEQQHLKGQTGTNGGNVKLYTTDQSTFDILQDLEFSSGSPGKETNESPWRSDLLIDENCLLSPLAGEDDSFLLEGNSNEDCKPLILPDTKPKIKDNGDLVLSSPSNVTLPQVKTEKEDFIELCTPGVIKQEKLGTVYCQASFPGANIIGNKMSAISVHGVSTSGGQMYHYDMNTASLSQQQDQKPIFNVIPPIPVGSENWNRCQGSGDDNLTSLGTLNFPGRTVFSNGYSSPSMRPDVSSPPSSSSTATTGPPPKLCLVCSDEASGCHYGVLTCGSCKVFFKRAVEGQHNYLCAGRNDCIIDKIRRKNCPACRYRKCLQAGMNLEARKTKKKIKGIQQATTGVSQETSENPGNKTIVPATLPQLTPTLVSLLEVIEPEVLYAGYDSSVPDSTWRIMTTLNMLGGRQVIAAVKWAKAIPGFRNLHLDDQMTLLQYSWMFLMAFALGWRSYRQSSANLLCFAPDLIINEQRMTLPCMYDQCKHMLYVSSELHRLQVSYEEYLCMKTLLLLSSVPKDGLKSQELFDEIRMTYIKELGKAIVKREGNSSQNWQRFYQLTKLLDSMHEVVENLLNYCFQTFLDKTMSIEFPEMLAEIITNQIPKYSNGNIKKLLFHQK

[4] = target: Glucocorticoid receptor (Homo sapiens) (UniProt P04150); experiment: GR-EFC Redistribution (AID 451; calls by dose curve; further: potency means the concentration at half of the fitted maximal effect); details: CHO-K1 GR-EFC translocation, beta-gal luminescence, 2 h
Outline: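 CHO-K1 cells stably expressing nuclear-localized β-gal enzyme acceptor and GR fused C-terminally to the enzyme donor fragment; ligand-driven nuclear translocation restores β-gal by complementation. Compounds titrated up to 46 uM final, 2 h at 37 °C; luminescence read.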

[5] = target: Mitogen-activated protein kinase 10 (Mus musculus) (UniProt Q61831); experiment: JNK3 AlphaScreen Assay (AID 530; active means well fitted curve in either direction with a large enough effect, not every such curve was filed as active;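 further: kinase came from lysate of stimulated human HepG2 cells; signal reports phosphorylation of biotinylated GST-cJun 1-79 at Ser73 with 10 µM ATP; on the % scale 0 is the no-effect control and ±100 the full control effect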)
Outline: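 Inhibitors reduce antibody binding to phosphorylated biotin-cJun, lowering AlphaScreen luminescence. Lysates from HepG2 cells pre-activated by IL-1beta plus TNF-alpha supplied JNK3; compounds were titrated.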

[6] = target: 3',5'-cyclic-AMP phosphodiesterase 4B (Homo sapiens) (UniProt Q07343); experiment: qHTS Assay for Inhibitors of PDE-IV (AID 607; active means well fitted activation curve with a large enough effect in the main read-out, with a control signal flat, not every such curve was filed as active; further: % of control where 0% means no effect)
3',5'-cyclic-AMP phosphodiesterase 4B (Homo sapiens), sequence (Q07343 whole entry, looked up): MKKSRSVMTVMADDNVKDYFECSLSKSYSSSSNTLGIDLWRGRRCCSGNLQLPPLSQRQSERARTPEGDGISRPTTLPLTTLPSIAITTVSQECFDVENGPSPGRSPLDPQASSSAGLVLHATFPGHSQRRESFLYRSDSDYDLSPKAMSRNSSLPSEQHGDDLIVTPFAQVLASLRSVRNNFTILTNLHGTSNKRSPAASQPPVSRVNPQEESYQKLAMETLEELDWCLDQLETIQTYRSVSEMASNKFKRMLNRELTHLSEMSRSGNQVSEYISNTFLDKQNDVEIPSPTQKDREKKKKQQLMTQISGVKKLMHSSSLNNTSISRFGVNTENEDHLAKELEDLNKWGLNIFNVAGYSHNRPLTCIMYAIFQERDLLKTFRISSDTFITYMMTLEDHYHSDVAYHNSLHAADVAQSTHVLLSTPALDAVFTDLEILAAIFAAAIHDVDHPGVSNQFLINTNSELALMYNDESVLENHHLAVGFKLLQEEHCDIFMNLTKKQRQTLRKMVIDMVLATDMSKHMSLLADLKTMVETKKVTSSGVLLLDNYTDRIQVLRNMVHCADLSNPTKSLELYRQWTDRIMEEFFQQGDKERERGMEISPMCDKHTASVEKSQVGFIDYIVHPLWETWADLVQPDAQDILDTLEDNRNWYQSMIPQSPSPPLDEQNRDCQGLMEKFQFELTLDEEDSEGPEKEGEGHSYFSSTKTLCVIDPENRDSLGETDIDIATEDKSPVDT
Outline: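 Cell-based read-out of cAMP via a modified cyclic nucleotide-gated channel and membrane potential dye (535/590 nm) in HEK293 cells expressing PDE4 endogenously. Compounds tested up to 22.9 uM final; 100 uM RO 20-1724 reference.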

[7] = target: ATP-dependent 6-phosphofructokinase (Trypanosoma brucei brucei) (UniProt O15648); experiment: qHTS Assay to Find Inhibitors of T. brucei phosphofructokinase: hit validation (AID 492961);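 further: luminescence reports ADP formed as PFK phosphorylates fructose-6-phosphate with ATP; on the % scale 0 is the no-effect control and ±100 the full control effect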
ATP-dependent 6-phosphofructokinase (Trypanosoma brucei brucei), sequence (O15648 whole entry, looked up): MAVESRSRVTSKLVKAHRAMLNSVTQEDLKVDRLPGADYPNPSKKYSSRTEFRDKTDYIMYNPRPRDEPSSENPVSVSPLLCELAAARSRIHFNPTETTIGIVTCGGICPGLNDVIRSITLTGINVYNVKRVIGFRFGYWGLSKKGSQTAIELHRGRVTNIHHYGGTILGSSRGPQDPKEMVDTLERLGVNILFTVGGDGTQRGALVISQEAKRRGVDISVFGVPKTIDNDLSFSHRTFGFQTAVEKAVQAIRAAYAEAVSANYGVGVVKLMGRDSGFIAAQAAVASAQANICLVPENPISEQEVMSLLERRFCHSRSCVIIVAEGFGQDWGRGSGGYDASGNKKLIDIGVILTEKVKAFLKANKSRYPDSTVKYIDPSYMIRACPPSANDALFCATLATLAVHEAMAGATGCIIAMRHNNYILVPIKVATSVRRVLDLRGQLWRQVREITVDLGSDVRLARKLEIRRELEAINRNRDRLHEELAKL
Outline: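 Reaction: 0.1 M triethanolamine pH 8.0, 5 mM MgCl2, F6P 0.5 mM, ATP 0.1 mM, PFK 1.25 nM, 45 min RT. Read-out: ADP-Glo luminescence. Analysis: concentration-response fits, classed by r2 and efficacy.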

[8] = target: Ubiquitin carboxyl-terminal hydrolase 1 (Homo sapiens) (UniProt O94782); experiment: Inhibitors of USP1/UAF1: Pilot qHTS (AID 504865);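 further: rhodamine fluorescence freed from ubiquitin-rhodamine substrate followed over time; top concentration of the series differs between compounds; on the % scale 0 is the no-effect control and ±100 the full control effect; nearly all actives have a fitted effect of over 35% in size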
Ubiquitin carboxyl-terminal hydrolase 1 (Homo sapiens), sequence (O94782 whole entry, looked up): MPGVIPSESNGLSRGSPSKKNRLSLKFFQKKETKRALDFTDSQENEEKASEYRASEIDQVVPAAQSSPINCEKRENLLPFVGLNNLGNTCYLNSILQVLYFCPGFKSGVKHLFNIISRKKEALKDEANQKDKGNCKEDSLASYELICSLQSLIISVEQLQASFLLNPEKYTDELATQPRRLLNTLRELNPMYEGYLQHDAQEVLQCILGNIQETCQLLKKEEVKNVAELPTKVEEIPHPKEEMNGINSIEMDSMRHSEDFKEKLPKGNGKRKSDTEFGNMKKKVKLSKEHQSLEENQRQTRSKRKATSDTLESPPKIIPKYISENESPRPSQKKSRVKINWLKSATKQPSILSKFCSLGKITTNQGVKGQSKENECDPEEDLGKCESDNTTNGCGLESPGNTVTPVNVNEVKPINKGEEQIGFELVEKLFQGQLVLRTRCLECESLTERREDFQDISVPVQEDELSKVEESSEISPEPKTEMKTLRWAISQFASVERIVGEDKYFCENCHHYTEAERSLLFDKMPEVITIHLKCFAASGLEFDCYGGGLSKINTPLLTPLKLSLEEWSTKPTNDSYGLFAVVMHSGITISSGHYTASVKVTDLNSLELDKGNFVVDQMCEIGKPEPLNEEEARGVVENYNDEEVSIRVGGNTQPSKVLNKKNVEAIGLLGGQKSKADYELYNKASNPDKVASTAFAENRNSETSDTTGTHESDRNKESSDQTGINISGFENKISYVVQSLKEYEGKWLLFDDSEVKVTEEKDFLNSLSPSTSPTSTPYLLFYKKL
Outline: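 USP1/UAF1 complex (1nM) preincubated with compound 15 min at room temperature, then Ub-Rho substrate (150nM final) added. Fluorescence read kinetically at 480/540 nm, 6 reads every 60 seconds. Buffer: 50mM HEPES pH 7.8, 0.5mM EDTA, 0.1 mg/ml BSA, 1mM TCEP, 0.01% Tween-20.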

[9] = target: Luciferin 4-monooxygenase (Photinus pyralis) (UniProt P08659); experiment: Biochemical firefly luciferase enzyme assay for NPC (AID 624030);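 further: purified P. pyralis luciferase at 10 nM with luciferin and ATP substrate; 0% = DMSO and -100% = full luciferase inhibition by PTC124 control; nearly all actives have a fitted effect of over 70% in size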
Luciferin 4-monooxygenase (Photinus pyralis), sequence (P08659 whole entry, looked up): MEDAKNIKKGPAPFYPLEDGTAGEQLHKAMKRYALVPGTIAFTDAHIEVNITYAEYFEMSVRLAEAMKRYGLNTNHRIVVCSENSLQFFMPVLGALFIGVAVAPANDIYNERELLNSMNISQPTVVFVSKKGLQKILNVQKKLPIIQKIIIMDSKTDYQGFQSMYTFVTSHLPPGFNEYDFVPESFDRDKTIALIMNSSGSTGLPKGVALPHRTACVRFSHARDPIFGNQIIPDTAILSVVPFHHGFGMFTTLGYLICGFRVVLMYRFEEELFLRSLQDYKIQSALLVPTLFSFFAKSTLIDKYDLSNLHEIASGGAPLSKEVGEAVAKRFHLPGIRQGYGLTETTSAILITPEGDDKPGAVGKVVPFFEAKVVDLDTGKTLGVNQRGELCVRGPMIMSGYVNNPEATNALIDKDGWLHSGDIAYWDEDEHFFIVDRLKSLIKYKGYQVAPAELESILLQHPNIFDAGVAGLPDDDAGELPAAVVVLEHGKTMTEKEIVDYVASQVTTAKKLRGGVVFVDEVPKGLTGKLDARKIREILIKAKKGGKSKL
Outline: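 Counter-screen for direct inhibition of the luciferase enzyme by approved-drug library compounds, run at 10 nM enzyme in 50 mM Tris acetate (final). Luminescence was read within 5 min of enzyme-buffer addition and normalized to PTC124 versus DMSO (0%).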

[10] = S16 Schwann cell viability assay (CellTiter-Glo assay) (AID 624031);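 further: cellular ATP luminescence as a viability measure; plate controls were DMSO-treated cells for no effect and cell-free wells for full effect; nearly all actives have a fitted effect of over 70% in size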
Outline: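 Native S16 rat Schwann cells in DMEM/10% FBS without phenol red were incubated overnight, then exposed to compounds for 24 h at 37 °C/5% CO2. Viability was read as ATP luminescence (CellTiter-Glo), normalized to no-cell wells and DMSO (0%).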

[11] = S16 Schwann cell PMP22 intronic element firefly luciferase assay (AID 624032);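 further: plate controls were DMSO for no effect and PTC124 positive control mean for full effect; nearly all actives have a fitted effect of over 30% in size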
Outline: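 Rat S16 Schwann cells stably carrying a PMP22 intronic element-driven Fluc reporter were seeded overnight, then exposed to compounds for 24 h at 37 °C. Luminescence was normalized to PTC124 (positive control) and DMSO (0% activity).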

[12] = qHTS profiling for inhibitors of Plasmodium falciparum proliferation (AID 504749);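 further: 0% = DMSO vehicle and full inhibition = artemisinin control; nearly all actives have a fitted effect of over 60% in size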; details: P. falciparum in erythrocytes, SYBR Green DNA, 72 h, at 12.8 µM (top of the series)
Outline: (§1)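 Parasite proliferation within erythrocytes, 72 h exposure. Endpoint: SYBR Green I fluorescence after overnight lysis at room temperature. Controls: 0.29 uM artemisinin, DMSO.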

[13] = tested on: 3D7; experiment: as above; details: P. falciparum in erythrocytes, SYBR Green DNA, 72 h; series mostly up to 28.7 µM
Outline: as §1

[14] = tested on: 7G8; experiment: as above; details: P. falciparum in erythrocytes, SYBR Green DNA, 72 h; series mostly up to 28.7 µM
Outline: as §1

[15] = tested on: AA1029; experiment: as above; details: P. falciparum in erythrocytes, SYBR Green DNA, 72 h; series mostly up to 28.7 µM
Outline: as §1

[16] = tested on: AS120; experiment: as above; details: P. falciparum in erythrocytes, SYBR Green DNA, 72 h; series mostly up to 28.7 µM
Outline: as §1

[17] = tested on: ATS189; experiment: as above; details: P. falciparum in erythrocytes, SYBR Green DNA, 72 h; series mostly up to 28.7 µM
Outline: as §1

[18] = tested on: ATS95; experiment: as above; details: P. falciparum in erythrocytes, SYBR Green DNA, 72 h; series mostly up to 28.7 µM
Outline: as §1

[19] = tested on: C2A; experiment: as above; details: P. falciparum in erythrocytes, SYBR Green DNA, 72 h; series mostly up to 28.7 µM
Outline: as §1

[20] = tested on: CP185; experiment: as above; details: P. falciparum in erythrocytes, SYBR Green DNA, 72 h; series mostly up to 28.7 µM
Outline: as §1

[21] = tested on: CP191; experiment: as above; details: P. falciparum in erythrocytes, SYBR Green DNA, 72 h; series mostly up to 28.7 µM
Outline: as §1

[22] = tested on: CP192; experiment: as above; details: P. falciparum in erythrocytes, SYBR Green DNA, 72 h; series mostly up to 28.7 µM
Outline: as §1

[23] = tested on: CP194; experiment: as above; details: P. falciparum in erythrocytes, SYBR Green DNA, 72 h; series mostly up to 28.7 µM
Outline: as §1

[24] = tested on: CP201; experiment: as above; details: P. falciparum in erythrocytes, SYBR Green DNA, 72 h; series mostly up to 28.7 µM
Outline: as §1

[25] = tested on: CP203; experiment: as above; details: P. falciparum in erythrocytes, SYBR Green DNA, 72 h; series mostly up to 28.7 µM
Outline: as §1

[26] = tested on: CP211; experiment: as above; details: P. falciparum in erythrocytes, SYBR Green DNA, 72 h; series mostly up to 28.7 µM
Outline: as §1

[27] = tested on: CP215; experiment: as above; details: P. falciparum in erythrocytes, SYBR Green DNA, 72 h; series mostly up to 28.7 µM
Outline: as §1

[28] = tested on: CP217; experiment: as above; details: P. falciparum in erythrocytes, SYBR Green DNA, 72 h; series mostly up to 28.7 µM
Outline: as §1

[29] = tested on: CP237; experiment: as above; details: P. falciparum in erythrocytes, SYBR Green DNA, 72 h; series mostly up to 28.7 µM
Outline: as §1

[30] = tested on: CP238; experiment: as above; details: P. falciparum in erythrocytes, SYBR Green DNA, 72 h; series mostly up to 28.7 µM
Outline: as §1

[31] = tested on: CP247; experiment: as above; details: P. falciparum in erythrocytes, SYBR Green DNA, 72 h; series mostly up to 28.7 µM
Outline: as §1

[32] = tested on: CP250; experiment: as above; details: P. falciparum in erythrocytes, SYBR Green DNA, 72 h; series mostly up to 28.7 µM
Outline: as §1

[33] = tested on: CP252; experiment: as above; details: P. falciparum in erythrocytes, SYBR Green DNA, 72 h; series mostly up to 28.7 µM
Outline: as §1

[34] = tested on: CP256; experiment: as above; details: P. falciparum in erythrocytes, SYBR Green DNA, 72 h; series mostly up to 28.7 µM
Outline: as §1

C[C@H](O)[C@@H]1C(=O)N2C(C(=O)O)=C(SCCN=CN)C[C@@H]12
inactive: activity change, negative = inhibition [1] -9.39% | activity, negative = inhibition [2] -2.21% | Potency [3] > 20.6 µM | Potency [4] > 20.6 µM | Potency [5] | Potency [6] | Potency [7] | Potency [8] | Potency [9] | Potency [10] | Potency [11] | activity, negative = inhibition ([12]; parasite line A) 7.64% | activity, negative = inhibition ([12]; parasite line B) 5.5% | Potency [13] | Potency [14] | Potency [15] | Potency [16] | Potency [17] | Potency [18] | Potency [19] | Potency [20] | Potency [21] | Potency [22] | Potency [23] | Potency [24] | Potency [25] | Potency [26] | Potency [27] | Potency [28] | Potency [29] | Potency [30] | Potency [31] | Potency [32] | Potency [33] | Potency [34]
